Compound activity deposited in PubChem BioAssay by National Center for Advancing Translational Sciences (NCATS).
An excerpt weighted towards active compounds, which were near 12% of everything screened.
JMJD2A Tudor inh = blocks the human JMJD2A Tudor domain. O75164. AlphaScreen JMJD2A-Tudor / H3K4me3 peptide binding. Potency, µM (titrated, usually from 114 µM), for inactives: at the top dose activity change, negative = inhibition, hits mostly inhibitors. hit rate 4.4% among 390,000; also: potency is read from the fitted curve at half-maximal effect; % is scaled to controls: 0 for no effect and ±100 for the full control effect; nearly all actives have a fitted effect of over 50% in size
Target sequence (O75164 whole entry, looked up, the tested form may be a part): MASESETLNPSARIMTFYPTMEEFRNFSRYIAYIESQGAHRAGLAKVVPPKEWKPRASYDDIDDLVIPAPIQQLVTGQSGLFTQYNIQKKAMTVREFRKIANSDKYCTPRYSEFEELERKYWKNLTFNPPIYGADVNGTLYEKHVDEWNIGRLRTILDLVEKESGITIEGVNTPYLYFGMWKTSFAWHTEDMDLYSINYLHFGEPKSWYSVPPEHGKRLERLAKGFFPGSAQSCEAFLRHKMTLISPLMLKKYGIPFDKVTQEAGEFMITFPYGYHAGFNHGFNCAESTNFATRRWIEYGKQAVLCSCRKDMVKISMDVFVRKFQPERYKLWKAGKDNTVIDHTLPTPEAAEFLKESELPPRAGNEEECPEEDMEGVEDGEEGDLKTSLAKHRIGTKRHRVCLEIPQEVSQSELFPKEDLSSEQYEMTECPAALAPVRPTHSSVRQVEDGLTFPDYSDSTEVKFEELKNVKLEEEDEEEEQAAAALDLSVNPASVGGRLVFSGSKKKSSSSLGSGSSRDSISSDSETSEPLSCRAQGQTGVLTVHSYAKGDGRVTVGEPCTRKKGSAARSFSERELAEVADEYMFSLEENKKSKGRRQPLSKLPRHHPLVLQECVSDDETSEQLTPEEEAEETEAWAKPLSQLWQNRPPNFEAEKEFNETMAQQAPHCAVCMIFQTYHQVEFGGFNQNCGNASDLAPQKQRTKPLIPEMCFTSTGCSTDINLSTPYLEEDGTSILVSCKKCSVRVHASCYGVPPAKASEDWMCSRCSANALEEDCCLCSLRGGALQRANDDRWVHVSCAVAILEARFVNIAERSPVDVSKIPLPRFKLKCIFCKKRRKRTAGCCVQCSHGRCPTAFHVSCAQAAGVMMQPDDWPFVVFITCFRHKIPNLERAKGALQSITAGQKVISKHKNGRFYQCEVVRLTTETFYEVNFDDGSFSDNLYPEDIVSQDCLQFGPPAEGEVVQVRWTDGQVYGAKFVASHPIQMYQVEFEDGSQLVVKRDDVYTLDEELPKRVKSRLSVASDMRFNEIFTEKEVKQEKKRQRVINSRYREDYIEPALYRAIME
PI5P4K alpha inh = blocks human PI5P4K alpha kinase activity. max response, %. AID 652105. hit rate 1.2% among 330,000. PI5P4Kalpha enzyme, ADP-Glo luminescence, 60 min; stronger effect = lower value; active = max response of -50% or lower; inconclusive = between -30% and -50%; inactive = -30% or higher; also: value at the top dose of about 77 µM; % is scaled to controls: 0 for no effect and ±100 for the full control effect
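Quantitative HTS of the MLSMR library against PI5P4Kalpha with substrate. ATP added last at 5 microM final; room temperature, 60 minutes. Remaining ATP depleted, ADP converted and read as luminescence.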
PLK1 PBD inh = PLK1 (human) polo-box domain binding inhibition. P53350. Plk1 PBD binding of FITC phosphopeptide, fluorescence polarization. Potency, µM, inactives show max response, negative = inhibition, actives largely listed as inhibitors. hit rate 2.8% among 360,000. AID 720504; also: potency is read from the fitted curve at half-maximal effect; series mostly up to about 57 µM; % is scaled to controls: 0 for no effect and ±100 for the full control effect; nearly all actives have a fitted effect of over 65% in size
BAZ2B inh = BAZ2B (human) inhibition. Q9UIF8. AlphaScreen BAZ2B-H3K14Ac peptide displacement. Potency, µM (doses to about 114 µM), without a hit: top-dose activity change, negative = inhibition, actives largely listed as inhibitors. hit rate 4.4% among 360,000; also: potency is read from the fitted curve at half-maximal effect; % is scaled to controls: 0 for no effect and ±100 for the full control effect; nearly all actives have a fitted effect of over 60% in size
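AlphaScreen displacement: compounds (up to 110uM) incubated 30 min at room temperature with a preformed 50 nM BAZ2B/50 nM biotinylated H3K14Ac peptide complex in PBS pH 7.4 with Tween-20. Donor and acceptor beads at 10 ug/mL final added, 20 min light-protected before reading.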
G9a inh = G9a (human) methyltransferase inhibition. hit rate 8.8% among 350,000. Q96KQ7. AID 504332. Potency, µM (highest dose often 102 µM), inactives show top-dose activity, negative = inhibition, actives largely listed as inhibitors. G9a H3K9 monomethylation, AlphaScreen, 2 h; also: potency is read from the fitted curve at half-maximal effect; % is scaled to controls: 0 for no effect and ±100 for the full control effect; nearly all actives have a fitted effect of over 75% in size
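Readings reflect AlphaScreen signal from monomethyl-H3K9 antibody detection. HMT at 20 nM; substrate b-H3K9 500 nM; cofactor SAM 20 uM; 2 h RT reaction; compounds tested as titrations in qHTS with 15 min preincubation.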
HP1b binding inh = HP1-beta chromodomain-methylated histone interaction inhibition | P83916 | AlphaScreen HP1-beta / biotin-H3K9me3 peptide binding | Potency, µM (top dose mostly 114 µM), for the others: at the top dose activity change, negative = inhibition, usual class: inhibitors | hit rate 0.56% among 390,000 | AID 540317; also: potency is read from the fitted curve at half-maximal effect; nearly all actives have a fitted effect of over 70% in size
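Compound inhibition of the preformed complex between 50 nM HP1-beta and 50 nM biotinylated H3K9me3 peptide was read by AlphaScreen. Buffer was PBS pH 7.4 with 0.01% Tween-20. Incubations ran 30 min at room temperature, with 10 ug/mL donor/acceptor beads.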
Numbers without * were called inactive; u = inconclusive; x = no result shown; [ ] = another dose, or the depositor's remark. Unless noted, calls follow the shape of the dose curve; as a rule, active = well fitted curve in the direction sought with a large enough effect; inconclusive = small, poorly fitted or top-dose-only effect, or another doubt; inactive = no such curve, though single readings can be large; an effect the other way counts as inactive or inconclusive.

SMILES	JMJD2A Tudor inh	PI5P4K alpha inh	PLK1 PBD inh	BAZ2B inh	G9a inh	HP1b binding inh
O=C1CCC(C(=O)OCc2ccccc2)N1 (stereo unspecified)	-15%	x	-7%	-4%	6.3µM*	15%
COc1ccc(C(=O)CCN2CCc3cc(OC)c(OC)cc3C2)cc1	-16%	-1	27µM*	-24%	13µM*	25%
CCN(C(=O)COC(=O)Cc1coc2cc(C)ccc12)c1c(N)n(Cc2ccccc2)c(=O)[nH]c1=O	-8%	3	-19%	-4%	-17%[59 µM]	28%
COc1ccc(NC2C=CS(=O)(=O)C2)cc1 (stereo unspecified)	-16%	-1	-19%	-3%	6%[59 µM]	45%
CCN(CC)C(=O)c1sc2nc(-c3cccs3)cc(-c3ccc(Cl)cc3)c2c1N	47%	-7	u	30%[57.1 µM]	0%	175%
COC(=O)c1ccc2c(=O)n(Cc3ccc(C(=O)NC4CCCC4)cc3)c(=S)[nH]c2c1	-8%	2	1%	-6%	9%	51%
Oc1cccc2ccc(Nc3ccccn3)nc12	18µM*	x	-1%	5µM*	u	29%
CC(=O)Oc1ccc2occ(/C=N/c3cc(=O)[nH]c(=S)[nH]3)c(=O)c2c1	-21%[11.4 µM]	-51*	5.3µM*	-29%	11µM*	-18%
COc1ccc(S(=O)(=O)N(C)c2ccc(C(=O)N3CCN(C)CC3)cc2)cc1	3%	2	-10%	-5%	50µM*	28%[57 µM]
CCOC(=O)c1oc2ccc(CNC(C)(C)C)c(Cl)c2c1C	10µM*	x	-17%	50µM*	8.9µM*	-33%
O=[N+]([O-])c1ccccc1CNc1ccc(F)c(Cl)c1	u	1	-10%	50µM*	u	-29%
O=[N+]([O-])c1ccc(/C=N/n2c(-c3cccnc3)n[nH]c2=S)cc1	8.9µM*	-24	-24%	3%	-127%	-1%
CCC(=O)Nc1ccccc1Oc1ccccc1	56µM*	-2	24µM*	10%	5%[59 µM]	u
c1ccc2sc(N3CCOCC3)nc2c1	-7%	x	-10%	5%[57.1 µM]	11%[59 µM]	58%
NC(c1ccccc1)c1csc(Nc2ccc(C(=O)NCCCO)cn2)n1 (stereo unspecified)	x	0	-4%	x	x	x
CC(C)CC(=O)N(c1nnc(-c2cccnc2)s1)C1CCCC1	-5%	8	0%	-5%	-2%	61%
C#CCn1c(/C=C/c2ccc(Cl)cc2)nc2ccccc21	104%	x	x	112%	161%[59 µM]	195%
CC1(OC(=O)CCc2ccccc2)C(=O)C=C2C=C(c3ccsc3)OC=C2C1=O (stereo unspecified)	x	x	x	50µM*	u	x
C#CCOCCOCCOCCNc1nc(N2CCN(C(=O)C([C@@H](C)CC)n3cc(C(N)Cc4ccc(O)cc4)nn3)CC2)nc(N2CCN(C(=O)[C@H](CCC(=O)O)n3cc(C(N)[C@H](C)CC)nn3)CC2)n1 (stereo partly specified)	u	-4	-2%	79µM*	13%[12.7 µM]	24%
CCOc1ccc(NC(=O)c2cnc3sc(N4CCOCC4)nn3c2=O)cc1	-24%	x	x	-11%	17%[59 µM]	-35%
COc1ccccc1/C=C/CN1CCN(c2ccccc2)CC1	22µM*	x	0%	50µM*	11µM*	u
CCOc1ccc(-c2cn3c(n2)sc2cc(C(=O)NCCCc4ccccc4)ccc23)cc1	4%	x	x	-16%	22µM*	39%
Cc1oc2c(c(C)cc3oc(=O)c(CC(=O)NCc4ccc(F)cc4)c(C)c32)c1C	-14%	x	x	-11%	3%[59 µM]	8%
CC(C)(C)C(=O)Nc1c2c(nn1-c1ccc(F)cc1)CSC2	-14%	1	-1%	-12%	63%[59 µM]	14%[57 µM]
COc1ccc(-c2oc3cccnc3c2C#CCO)cc1	-7%	-10	-5%	-3%	50µM*	28%
